In PubChem BioAssay (Tox21):
Several values for one entry are separate records, joined by “and”; a condition that tells them apart may be missing. Identical values can stand only once. Results filed as inconclusive are left out. Some compounds were tested as several samples or in several runs, with calls that do not always agree. Activity calls are given as the source filed them. Unless noted, calls follow the shape of the full dose curve.

Legend:
[1] = Nuclear factor erythroid 2-related factor 2/antioxidant responsive element (Nrf2/ARE) small molecule agonists: qHTS cell viability counter screen in human keratinocytes (AID 1919968; active = well fitted cell-killing curve with a large enough effect in the repeat runs; also: nearly all actives have a fitted effect of over 55% in size; also: potency is read from the fitted curve at half-maximal effect)
In short: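 Parallel cytotoxicity read: KeratinoSens HaCaT cells, compound treatment 23 h, viability by CellTiter-Fluor fluorescence 1 h post-reagent.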

[2] = Nuclear factor erythroid 2-related factor 2/antioxidant responsive element (Nrf2/ARE) small molecule agonists: luciferase reporter gene qHTS assay in human keratinocytes (AID 1919969); also: nearly all actives have a fitted effect of over 35% in size; also: potency is read from the fitted curve at half-maximal effect
[3] = G protein-coupled receptor (GPCR) small molecule agonists, calcium flux assay: HEK293 wild type cell line counter screen (AID 1920065)
In short: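 Non-specific calcium responders were flagged by adding DMSO-dissolved compounds to dye-loaded cells and reading 480/540 nm fluorescence each second for 3 min; ATP served as positive control.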

[4] = p53 small molecule agonists, cell-based qHTS assay with human liver microsomes (AID 1963577);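 also: p53 response element beta-lactamase reporter cells with liver microsomes plus NADPH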
In short: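 Reporter activation was measured by LiveBLAzer fluorescence intensity in p53RE-bla cells, which had been exposed to compounds for 16 h at 37 C alongside 0.5 mg/mL human liver microsomes and 0.5 mg/mL NADPH (final concentrations).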

[5] = p53 small molecule agonists, cell-based qHTS assay with rat liver microsomes (AID 1963578)
In short: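 Compound in DMSO added to p53RE-bla cells 5 h post-plating; rat microsomes/NADPH 0.5 mg/mL final; 16 h, 37 C; LiveBLAzer 2 h RT.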

[6] = p53 small molecule agonists, cell-based qHTS assay with rat liver microsomes: qHTS cell viability counter screen (AID 1963580); also: nearly all actives have a fitted effect of over 45% in size; also: potency is read from the fitted curve at half-maximal effect
In short: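 Cytotoxicity counter screen: intracellular ATP measured by CellTiter-Glo luminescence in the same wells as the beta-lactamase reporter read, on HCT-116 p53RE-bla cells exposed 16 h at 37 C to compounds with rat liver microsomes and NADPH, each 0.5 mg/mL final.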

[7] = p53 small molecule agonists, cell-based qHTS assay: qHTS cell viability counter screen (AID 1963581); also: nearly all actives have a fitted effect of over 45% in size; also: potency is read from the fitted curve at half-maximal effect
In short: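 Multiplexed with the reporter read, a CellTiter-Glo step (30 min, room temperature) gauges ATP-based viability of HCT-116 p53RE-bla cells after 16 h compound incubation at 37 C.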

[8] = p53 small molecule agonists, cell-based qHTS assay (AID 1963582; active = well fitted activation curve with a large enough effect in the signal ratio in the repeat runs, not every such curve was filed as active; the % refers to the signal ratio)
In short: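 Beta-lactamase reporter cells (p53RE-bla) treated with compounds for 16 h at 37 C; FRET substrate, 2 h, room temperature; fluorescence intensity.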

[9] = biological target: 5-hydroxytryptamine receptor 2A (Homo sapiens) (UniProt P28223); test: 5-hydroxytryptamine receptor 2A (HTR2A) small molecule antagonists, cell-based qHTS assay (AID 1963586); also: nearly all actives have a fitted effect of over 45% in size; also: potency is read from the fitted curve at half-maximal effect
In short: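 CHO cells stably expressing human HTR2A were plated for 18 h at 37 C, then loaded with calcium dye for 1 h. Compounds were preincubated 5 min at room temperature before DOI (4 nM solution) was added. Kinetic fluorescence was read for 3 min.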

[10] = biological target: 5-hydroxytryptamine receptor 2A (Homo sapiens) (UniProt P28223); test: 5-hydroxytryptamine receptor 2A (HTR2A) small molecule agonists, cell-based qHTS assay (AID 1963587); also: nearly all actives have a fitted effect of over 30% in size; also: potency is read from the fitted curve at half-maximal effect
In short: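 CHO cells stably expressing human HTR2A, plated 18 h, loaded with calcium dye 1 h at 37 C. Agonist mode: compounds added and intracellular calcium fluorescence recorded kinetically for 2 min at 1 sec intervals.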

[11] = biological target: Muscarinic acetylcholine receptor M1 (Homo sapiens) (UniProt P11229); test: Cholinergic receptor muscarinic 1 (CHRM1) small molecule antagonists, cell-based qHTS assay (AID 1963588); also: nearly all actives have a fitted effect of over 40% in size; also: potency is read from the fitted curve at half-maximal effect
In short: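 Compounds were tested at 15 concentrations in three independent runs. Dye-loaded CHRM1-CHO cells were exposed 5 min at room temperature before stimulation by acetylcholine added at 50nM. Intracellular calcium was read kinetically on FDSS for 3 min.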

[12] = biological target: Muscarinic acetylcholine receptor M1 (Homo sapiens) (UniProt P11229); test: Cholinergic receptor muscarinic 1 (CHRM1) small molecule agonists, cell-based qHTS assay (AID 1963589); also: nearly all actives have a fitted effect of over 35% in size; also: potency is read from the fitted curve at half-maximal effect
In short: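 qHTS, 15-point titration, 3 independent runs: compounds pin-transferred onto dye-loaded CHRM1-CHO cells (human M1), calcium fluorescence followed every second to detect agonism.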

[13] = cAMP Responsive Elements (CRE) small molecule agonists, cell-based qHTS assay (AID 1963590)
In short: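 Quantitative HTS for CRE agonists: HEK 293T CRE-bla cells, overnight plating, 3 h compound incubation at 37 C/5% CO2, then 2 h room-temperature LiveBLAzer B/G FRET substrate loading.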

[14] = cAMP Responsive Elements (CRE) small molecule antagonists, cell-based qHTS assay (AID 1963591; active = well fitted inhibition curve with a large enough effect in the signal ratio in the repeat runs, not every such curve was filed as active; the % refers to the signal ratio; also: potency is read from the fitted curve at half-maximal effect)
In short: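 Fluorescence intensity from cleaved LiveBLAzer B/G substrate (2 h, room temperature) quantified CRE-bla activity in HEK 293T cells exposed 3 h to compound with 0.25 uM final NKH477.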

[15] = biological target: Beta-2 adrenergic receptor (Homo sapiens) (UniProt P07550); test: Adrenergic beta2 receptor (ADRB2) small molecule antagonists, cell-based qHTS assay (AID 1963592); also: nearly all actives have a fitted effect of over 50% in size; also: potency is read from the fitted curve at half-maximal effect
In short: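 Assay format: CHO-ADRB2 cells, 18-20hr seeding at 37C/5% CO2, then compound plus 1nM isoproterenol agonist mix for 0.5hr RT. Homogeneous time-resolved fluorescence cAMP detection after 1hr, expressed as 665/615 nm ratio.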

[16] = biological target: Beta-2 adrenergic receptor (Homo sapiens) (UniProt P07550); test: Adrenergic beta2 receptor (ADRB2) small molecule agonists, cell-based qHTS assay (AID 1963593);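 also: CHO cells stably overexpressing human ADRB2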
In short: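 CHO cells stably over-expressing ADRB2 were plated overnight at 37C, then dosed with compounds plus a stimulation mix containing 100uM IBMX and 25uM Ro-20-1724 for 0.5hr at room temperature. cAMP was measured by HTRF competition, 1hr.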

[17] = biological target: D(2) dopamine receptor (Homo sapiens) (UniProt P14416); test: Dopamine D2 receptor (DRD2) small molecule agonists, cell-based qHTS assay (AID 1963594); also: nearly all actives have a fitted effect of over 35% in size; also: potency is read from the fitted curve at half-maximal effect
In short: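 HEK293 cells stably expressing human DRD2, pre-treated with PDE inhibitor Ro20-1724 (0.1 mM final) and compound 10 min at room temperature, then stimulated with NKH477 (200nM […]) for 30 min. cAMP read by HTRF (665/620 nm).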

[18] = biological target: D(2) dopamine receptor (Homo sapiens) (UniProt P14416); test: Dopamine D2 receptor (DRD2) small molecule antagonists, cell-based qHTS assay (AID 1963595; active = well fitted inhibition curve with a large enough effect in the signal ratio in the repeat runs, with a control signal flat; the % refers to the signal ratio; also: potency is read from the fitted curve at half-maximal effect)
In short: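 In this cell-based antagonist screen, compounds act for 10 min at room temperature before a 30 min challenge with 12 nM quinpirole and 200 nM NKH477. cAMP is quantified by HTRF competition in DRD2-HEK293 cells containing 0.1 mM Ro20-1724.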

[19] = p53 small molecule agonists, cell-based qHTS assay with human liver microsomes: qHTS cell viability counter screen (AID 1963579); also: nearly all actives have a fitted effect of over 45% in size; also: potency is read from the fitted curve at half-maximal effect
In short: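 HLM-supplemented (0.5 mg/mL final) and NADPH-supplemented (0.5 mg/mL final) p53RE-bla cultures, 4,000 cells per well, were dosed with compounds in DMSO for 16 h at 37 C; luminescent ATP detection (CellTiter-Glo, 30 min, room temperature) quantified surviving cells.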

[20] = biological target: Gonadotropin-releasing hormone receptor (Homo sapiens) (UniProt P30968); test: Human gonadotropin-releasing hormone receptor (GnRHR) small molecule agonists, calcium flux assay in GnRHR-HEK293 cells (AID 1920063); also: nearly all actives have a fitted effect of over 35% in size; also: potency is read from the fitted curve at half-maximal effect
In short: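 Calcium flux, agonist mode, human GnRHR stably integrated in HEK293; dye 1 h at 37 C before compound; Ex/Em=480/540 kinetic read, 3 min; 15 concentrations, triplicate.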

Measured: Potency

Chain of Muscarinic acetylcholine receptor M1 (Homo sapiens) (P11229 whole entry, looked up): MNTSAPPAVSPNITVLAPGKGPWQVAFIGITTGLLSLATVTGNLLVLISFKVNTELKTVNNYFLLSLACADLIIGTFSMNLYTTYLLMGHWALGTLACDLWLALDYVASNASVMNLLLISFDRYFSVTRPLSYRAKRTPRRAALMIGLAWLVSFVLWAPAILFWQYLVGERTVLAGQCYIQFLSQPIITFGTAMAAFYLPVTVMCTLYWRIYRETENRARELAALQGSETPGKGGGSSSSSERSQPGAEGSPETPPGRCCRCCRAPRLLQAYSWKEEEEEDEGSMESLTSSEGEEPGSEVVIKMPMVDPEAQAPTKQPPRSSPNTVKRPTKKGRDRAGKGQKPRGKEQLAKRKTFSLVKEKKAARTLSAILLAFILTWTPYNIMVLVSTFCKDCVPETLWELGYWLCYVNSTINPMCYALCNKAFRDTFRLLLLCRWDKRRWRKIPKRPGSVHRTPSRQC
Chain of 5-hydroxytryptamine receptor 2A (Homo sapiens) (P28223 whole entry, looked up): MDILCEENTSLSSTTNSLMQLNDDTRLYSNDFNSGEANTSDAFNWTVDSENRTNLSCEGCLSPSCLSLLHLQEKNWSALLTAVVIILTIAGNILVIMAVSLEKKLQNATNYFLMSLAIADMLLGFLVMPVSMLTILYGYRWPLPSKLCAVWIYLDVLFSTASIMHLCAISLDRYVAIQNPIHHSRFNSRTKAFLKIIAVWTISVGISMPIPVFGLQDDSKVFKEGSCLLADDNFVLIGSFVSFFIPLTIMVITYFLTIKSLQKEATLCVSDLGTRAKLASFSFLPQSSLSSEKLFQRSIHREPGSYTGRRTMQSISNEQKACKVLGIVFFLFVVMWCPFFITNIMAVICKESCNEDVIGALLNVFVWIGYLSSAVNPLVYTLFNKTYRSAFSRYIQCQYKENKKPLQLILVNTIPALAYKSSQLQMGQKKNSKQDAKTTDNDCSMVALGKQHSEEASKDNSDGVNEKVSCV
Chain of Beta-2 adrenergic receptor (Homo sapiens) (P07550 whole entry, looked up): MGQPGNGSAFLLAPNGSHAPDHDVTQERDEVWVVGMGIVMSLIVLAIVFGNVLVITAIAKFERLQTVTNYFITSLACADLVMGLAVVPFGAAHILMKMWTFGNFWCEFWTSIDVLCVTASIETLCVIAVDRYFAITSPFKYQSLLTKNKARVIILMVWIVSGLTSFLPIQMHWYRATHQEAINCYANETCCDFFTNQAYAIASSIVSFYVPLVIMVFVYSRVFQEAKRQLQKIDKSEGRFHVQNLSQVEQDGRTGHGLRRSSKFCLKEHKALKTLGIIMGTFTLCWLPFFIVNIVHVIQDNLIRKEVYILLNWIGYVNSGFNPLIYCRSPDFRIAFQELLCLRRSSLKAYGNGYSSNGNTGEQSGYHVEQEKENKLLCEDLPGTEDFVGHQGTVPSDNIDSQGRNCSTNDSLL
Chain of Gonadotropin-releasing hormone receptor (Homo sapiens) (P30968 whole entry, looked up): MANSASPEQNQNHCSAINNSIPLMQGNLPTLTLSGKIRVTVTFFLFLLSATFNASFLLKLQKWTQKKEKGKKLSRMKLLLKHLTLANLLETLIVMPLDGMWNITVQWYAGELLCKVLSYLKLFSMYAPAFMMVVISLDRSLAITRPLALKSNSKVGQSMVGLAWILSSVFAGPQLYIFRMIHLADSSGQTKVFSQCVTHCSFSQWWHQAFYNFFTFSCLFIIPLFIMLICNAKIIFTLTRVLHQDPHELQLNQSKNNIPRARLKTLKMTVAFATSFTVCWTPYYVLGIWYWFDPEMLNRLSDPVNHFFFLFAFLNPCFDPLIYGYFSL
Chain of D(2) dopamine receptor (Homo sapiens) (P14416 whole entry, looked up): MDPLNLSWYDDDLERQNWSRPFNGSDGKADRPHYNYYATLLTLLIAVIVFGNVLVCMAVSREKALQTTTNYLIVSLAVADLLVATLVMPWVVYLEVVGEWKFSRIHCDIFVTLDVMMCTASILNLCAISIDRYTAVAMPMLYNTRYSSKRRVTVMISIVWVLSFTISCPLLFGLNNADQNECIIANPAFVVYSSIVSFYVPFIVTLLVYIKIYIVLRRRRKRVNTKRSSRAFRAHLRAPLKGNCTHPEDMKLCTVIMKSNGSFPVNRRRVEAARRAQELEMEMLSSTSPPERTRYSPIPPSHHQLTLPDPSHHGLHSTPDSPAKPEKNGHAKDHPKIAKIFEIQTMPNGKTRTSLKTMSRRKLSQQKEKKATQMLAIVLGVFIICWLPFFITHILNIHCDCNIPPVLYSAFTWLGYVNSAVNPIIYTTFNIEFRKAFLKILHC

COCCl
22.7 µM (active) and inactive: [10]
50.9 µM (active) and inactive: [12]
not listed: [19] | [20]
inactive: all other assays above

CCOc1nc(F)cc2nc(S(=O)(=O)Nc3c(Cl)cccc3Cl)nn12
not listed: [15] | [16] | [18] | [20]
inactive: all other assays above

Clc1ccc(COC(Cn2ccnc2)c2ccc(Cl)cc2Cl)cc1 (configuration not stated)
38 µM (active) and inactive: [19]
active: [1] 45.3 µM and 27.2 µM and 13.3 µM | [2] 22.7 µM and 13.3 µM | [14] 50.8 µM
inactive: [3] | [4] | [5] | [6] | [13] | [15]

CC12CC1(C)C(=O)N(c1cc(Cl)cc(Cl)c1)C2=O (configuration not stated)
not listed: [10] | [20]
inactive: all other assays above

O=C/C=C/c1ccccc1
not listed: [2] | [9] | [10] | [11] | [12] | [14] | [16]
inactive: all other assays above

Nc1ccc([As](=O)(O)O)cc1
not listed: [2] | [16]
inactive: all other assays above

Cl[C@H]1OCCO[C@@H]1Cl
not listed: [2] | [11]
inactive: all other assays above

Oc1ccc(-c2ccccc2)cc1
60.3 µM (active) and inactive: [15]
not listed: [2] | [16]
inactive: all other assays above

CCC[CH2][Sn]([Cl])([Cl])[Cl]
not listed: [2] | [15] | [16]
inactive: all other assays above

CNc1cnn(-c2cccc(C(F)(F)F)c2)c(=O)c1Cl
not listed: [2] | [18]
inactive: all other assays above

CCCCCCCCCCCC[N+](C)(C)CCOc1ccccc1
748 nM (active) and inactive: [11]
active: [1] 27.3 µM | [20] 38.9 µM and 16.9 µM | [9] 133 nM and 46 nM | [18] 48.6 µM
inactive: [3] | [4] | [5] | [8] | [12] | [15] | [17]
45.8 µM (active) and inactive: [19] | [6] | [7]

C[CH2][Hg][S]c1ccccc1C(=O)O
active: [1] 1.22 µM and 5.96 µM | [20] 38.9 µM | [19] 10.2 µM and 11.2 µM | [6] 18.2 µM and 9.98 µM | [7] 10.2 µM and 11.2 µM | [9] 18.8 µM | [10] 43.6 µM and 21.3 µM | [12] 54.9 µM and 19 µM | [17] 16.6 µM
inactive: [3] | [4] | [5] | [18]
27.3 µM (active) and inactive: [15]

O=[N+]([O-])O[C@H]1CO[C@H]2[C@@H]1OC[C@H]2O[N+](=O)[O-]
not listed: [2] | [8]
inactive: all other assays above

O=C(NC(=O)c1ccccc1Cl)Nc1ccc(OC(F)(F)F)cc1
not listed: [2] | [12] | [13] | [18]
inactive: all other assays above

CN=C=S
44 µM (active) and inactive: [10]
not listed: [2]
inactive: all other assays above

C=C(C#N)CCC#N
not listed: [2] | [10] | [16]
inactive: all other assays above

O=C/C=C/c1ccco1
not listed: [2] | [14] | [16] | [18]
inactive: all other assays above

Cc1ccc2c(C)cccc2c1
not listed: [2] | [10] | [16]
inactive: all other assays above

C=CC(=O)OCC(CC)CCCC (configuration not stated)
not listed: [2] | [17]
inactive: all other assays above

CCCCCCCCCCCCBr
not listed: [2] | [8] | [16]
inactive: all other assays above

CC(C)OC(=S)S
active: [1] 30.6 µM
not listed: [2] | [8] | [16]
inactive: all other assays above

CCCCCCCCCc1ccc(O)cc1
active: [1] 27.6 µM
inactive and 40.8 µM (active): [6]
not listed: [2] | [9] | [10] | [11] | [12] | [16]
inactive: all other assays above

N#Cc1cccc(C#N)c1
not listed: [2] | [16] | [18]
inactive: all other assays above

CCCCCCCCCCCC#N
inactive and 42.3 µM (active): [19]
not listed: [2] | [8] | [12] | [16]
inactive: all other assays above

CCOP(=S)(OCC)SCCSCC
not listed: [4] | [5] | [6] | [8] | [20]
inactive: all other assays above

N#CCCC#N
not listed: [2] | [13]
inactive: all other assays above

CCOC(=S)S
active: [1] 27.3 µM and 18.3 µM
not listed: [2] | [8] | [16]
inactive: all other assays above

Cc1cc(Cl)ccc1OCCCC(=O)O
not listed: [2] | [8] | [13] | [14]
inactive: all other assays above

Cc1ccc(CCl)cc1
not listed: [2] | [9] | [11] | [18]
inactive: all other assays above
